Here are results for 40 sequences from the supplement of paper PMC10681739.
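Note: Full-length recombinant human ETS1 or RUNX1 bound to double-stranded 36-bp genomic probes on microarrays, detected by protein-specific primary antibody and Alexa488 secondary, spot fluorescence as median of four replicate spots.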

Chain of RUNX1 (Q01196 whole entry): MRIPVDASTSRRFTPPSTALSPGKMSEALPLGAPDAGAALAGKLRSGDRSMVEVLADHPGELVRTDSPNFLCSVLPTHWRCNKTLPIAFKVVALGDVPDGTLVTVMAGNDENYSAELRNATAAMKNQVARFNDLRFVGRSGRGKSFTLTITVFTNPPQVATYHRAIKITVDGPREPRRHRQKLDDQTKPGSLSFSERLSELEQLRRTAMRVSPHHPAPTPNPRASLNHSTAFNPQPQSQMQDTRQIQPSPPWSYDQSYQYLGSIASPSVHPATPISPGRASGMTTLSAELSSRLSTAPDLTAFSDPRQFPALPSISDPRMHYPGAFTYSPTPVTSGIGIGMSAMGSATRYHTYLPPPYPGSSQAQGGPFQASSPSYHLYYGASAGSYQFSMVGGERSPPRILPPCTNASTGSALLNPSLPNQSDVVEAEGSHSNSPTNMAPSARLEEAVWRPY

This test addresses RUNX1 (UniProt Q01196). Description: RUNX1 binding intensity (PBM fluorescence) in presence of ETS1, normalised to RUNX1-only experiment (arbitrary fluorescence units); higher = stronger binding. The note with it: RUNX1 concentration 2 nM; ETS1 concentration 25 nM. As to the method:
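Cooperative gcPBM on 36-bp genomic probes with neighbouring ETS1 and RUNX1 sites. Recombinant human RUNX1 (2 nM) was incubated alone or with ETS1 (25 nM) and detected with anti-RUNX1 antibody plus Alexa488 secondary. Values are medians over 4 replicate spots; the RUNX1+ETS1 data were normalised to the RUNX1-only data. The probes sit in constant array flanks that are not printed.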
For CTTCTTCCTGCTGAGACTGATACAGCCCGCAAAGCT, the RUNX1 binding intensity came to 1800.

CCTGCCTGAGGCAGGAAGCCGCAGCTGAGGGACGGC: the RUNX1 binding intensity worked out at 1280.

For GAGGAACCCAAAGTAGGATGTGGTTTTGCAATTGGA, the RUNX1 binding intensity amounted to 1770.

CAGGCTGCTTCCGGCGCGCGGCAGAGCGGTCAGAGC: the RUNX1 binding intensity was 1700.

As to GAAGCTACTCTGGTTTCCTGTGGTTTTCTGAGCACT, the RUNX1 binding intensity is 2900.

Consider GAAGTGAGGTCAGGATGTGGTGGGTGACCCCTGAAA, for which the RUNX1 binding intensity turned out to be 1090.

With CCTCTGAGGCAGGAAGCTGCGGTGAAGTCTGAAGTT, the RUNX1 binding intensity turned out to be 2070.

For the sequence AGGAGCCGGAAGTCCCGCCCACGCACCCCCCGCAGG, the RUNX1 binding intensity is 1770.

As to GTAGAGACAGGAAATTATGTTGGTTTTCTTGCAGAA, the RUNX1 binding intensity came to 1310.

As to CTAACCCTTCTCTTCCTGCAAAAACCACAACAAAGG, the RUNX1 binding intensity was determined as 3580.

Take AAAGTTGTATAGTGAGGATGTGGTCAAGAACTCACC: the RUNX1 binding intensity worked out at 1180.

Turning to GCCGTGGGTACGACCGGAAGCCGCAGGTGGGTGAAG, the RUNX1 binding intensity came to 1540.

As for GTTCTCCACATCCTGTTCCGTAGCTGTGGTGCACCG, the RUNX1 binding intensity was found to be 8880.

Regarding AGGGGAGGAACCAGGAAGTTGTGGTAAACTGTAGCA, the RUNX1 binding intensity amounted to 2360.

Turning to TTGCTTTATCACTTCCTGTTTGAGGTTTATATCCAT, the RUNX1 binding intensity was found to be 3160.

TGGAGAGCACAGGAAGTGGCCCACAGCCCAGGCCAA: the RUNX1 binding intensity came out at 1280.

Take AACAGTTGCATAGGAAGTGGTCAGCTCTCCTCCACC: the RUNX1 binding intensity amounted to 999.

With CCACTGCTTCCGCCTTCTCTGCTGGCTGCGGGGAGC, the RUNX1 binding intensity came to 2210.

ATCTTTTGATGAGGATGTGGTTTCCAGGCAGGTGCT: the RUNX1 binding intensity was determined as 1620.

In the case of GAAGCAGACAGGAAGTGGGTCTGAGCGGTGGAGGGA, the RUNX1 binding intensity was 1910.

GTTGGGGTGCGTGTAGGATGTGGTCTGGGATGATTA: the RUNX1 binding intensity was 867.

For AAGAGGAAATAAATACCAGAGTGAACCCACAAACCT, the RUNX1 binding intensity stood at 903.

Regarding AACTTAGCTTCCGGGAAGAAGGCGAGCGGTGGGAGG, the RUNX1 binding intensity turned out to be 1400.

Turning to ACGGGGAAGAACGGAAGTGGTTTCCATGATGGTCTG, the RUNX1 binding intensity came to 4470.

As for CTTCTTTCCAGAGGATGTGGCTTCAGCGGGAGAGCT, the RUNX1 binding intensity is 1030.

In the case of AGTTGGTTCCTTCCGGTGGGTTTGTGGGTTTGGGGT, the RUNX1 binding intensity was 2390.

CTAGCCAGGAAGATAAAGAAGAAACCACCAAAGAGA: the RUNX1 binding intensity turned out to be 834.

Consider CCGGGACCGGAAGAGGGAGCCGTGGTTGCTGGAACT, for which the RUNX1 binding intensity came out at 1960.

For CCTCCCACCTTGGCAGGAAGCGGTTTATCAGATTAA, the RUNX1 binding intensity was 2280.

Consider TGGTGGCTATTTCCTCTCCCGCTGTGGTCCCTGGAG, for which the RUNX1 binding intensity was 1470.

Take CCAGCGGAAAGCCGGTCAGGGGGAACCGCGGCGGGG: the RUNX1 binding intensity came out at 758.

As for GGCGGATGGGGAGAAGAGAGTGGCTGTGGTCTCTGG, the RUNX1 binding intensity was determined as 712.

TGCATGCAACAGGAAGTGGGGTGTGGTTTGTTCTGG: the RUNX1 binding intensity was 1890.

On to CAGATTCAAGGAAGTGGTGGTGGTTTGGTGTCGTTG, for which the RUNX1 binding intensity worked out at 907.

Consider CAACTTCCGGGGCCGGTTGCCTGGCAACCGCAGGAG, for which the RUNX1 binding intensity was found to be 3790.

In the case of TTAAGGAGCTTCCGGGGCCGCGGGTAGAGGCGGGTG, the RUNX1 binding intensity is 1420.

With ACTATTTTTAGACTTCCCCACCCCGCAGTTTCAAGG, the RUNX1 binding intensity worked out at 1010.

Consider TCCAGGCATTTCCCCCATGTTGGCTCACCGCACTAT, for which the RUNX1 binding intensity worked out at 1290.

As to CTTTTCCATGCAGGAAGTGGTTTTTAGAGTGTAGAG, the RUNX1 binding intensity stood at 2920.

With AGTTTCTCAGCTTCCTGTGTGGTTTTCTTGATCTGC, the RUNX1 binding intensity was determined as 4280.
